Reference: ChEMBL document CHEMBL3988442, “University of Dundee, Small-Polar-MMV Screening Library” (2021)
Among all 48,000 compounds or so, about 13,000 (27%) showed an effect of 50% or more. The list shows a part of the results.

Test system: Wolbachia pipientis
Test: Anti-Wolbachia Cell-Based Screen
Type: functional
Design: scale not given: in the data most compounds retested in dose-response had high values
Conditions: 5 µM

Compared with COc1cccc(-c2csc(Cn3ccc(=O)[nH]c3=O)n2)c1, COc1ccc(-c2cc(C(=O)NCCCn3ccnc3C)n(C)n2)cc1 is higher in “Percent Effect” value: -10.2% for the first, 159.9% for the second.

Compared with COCCCn1ccc(NC(=O)NCCn2ccnc2)n1, COc1ccc(-c2cc(C(=O)NCCn3ccnc3)n(C)n2)cc1 is higher in “Percent Effect” value: -3.976% for the first, 156.8% for the second.

Going from Fc1ccc2c(c1)nc1n2[C@@H](CNCc2nccs2)COC1 to COCc1nc2cc(NCc3ncc[nH]3)ccc2o1, the “Percent Effect” value rises from -7.093% to 3.493%.

Compared with Cc1nc(Cn2cc(C#N)c(=O)c3ccccc32)no1, CNC(=O)Cn1cc(C#N)c(=O)c2cc(Br)ccc21 is lower in “Percent Effect” value: -5.414% for the first, -8.636% for the second.

Going from N#Cc1cc(N2CCC(CS(N)(=O)=O)CC2)nc2ccccc12 to COC(=O)c1ccc(N2CCC(c3ccccc3)CC2)nn1, the “Percent Effect” value falls from -7.143% to -9.28%.

Compared with CC1CN(C)CCN1C(=O)NCCCn1ccnc1 (stereo unspecified), Cn1nc(-c2ccc(F)cc2)cc1C(=O)NCCn1ccnc1 is higher in “Percent Effect” value: 19.65% for the first, 186.2% for the second.

First: COc1ccc2cc(CN(C)C(C)c3nc(C(C)(C)C)no3)ccc2c1 (stereo unspecified)
Second: COc1ccc(OCCN(C)Cc2nc3c(cnn3C)c(=O)[nH]2)cc1
The “Percent Effect” value of the first is lower: -2.359% for the first, 98.39% for the second.

Compared with CN(C)C(=O)CN1C[C@H]2CCN(Cc3ccccc3)CC[C@H]2S1(=O)=O.O=C(O)C(F)(F)F, CN(C)C(=O)CN1CCC2(CC1)COc1ccccc1S(=O)(=O)N(C)C2.O=C(O)C(F)(F)F is higher in “Percent Effect” value: -15.21% for the first, 107.3% for the second.

Compared with CN1CC2(CCN(CC3CC3)CC2)COc2ccccc2S1(=O)=O.O=C(O)C(F)(F)F, CN1CC2(CCN(Cc3ccoc3)CC2)COc2ccccc2S1(=O)=O.O=C(O)C(F)(F)F is lower in “Percent Effect” value: 105.1% for the first, 1.89% for the second.

Compared with COc1cccn(CC(=O)N(C)CCC2CCOCC2)c1=O, COc1cccc(C2CCCN2C(=O)c2cc3c([nH]c2=O)CCC3)c1 (stereo unspecified) is higher in “Percent Effect” value: -97.94% for the first, 13.18% for the second.

First: CN1CCN([C@@H]2CCN(C3CCOCC3)[C@H]2Cc2cnn(C)c2)CC1.O=C(O)C(F)(F)F.O=C(O)C(F)(F)F.O=C(O)C(F)(F)F
Second: CC(C)NC1CCc2c(ccc(=O)n2CCN2CCOCC2)C1.O=C(O)C(F)(F)F.O=C(O)C(F)(F)F (stereo unspecified)
The “Percent Effect” value of the first is lower: -4.702% for the first, 1.575% for the second.

First: Cc1nccn1-c1cc(CNC(=O)C2CCC(=O)N2)ccn1 (stereo unspecified)
Second: Cn1cnc(-c2nc(C(=O)NC3CC3)c3ccccn23)c1
The “Percent Effect” value of the first is higher: -0.872% for the first, -8.322% for the second.

Compared with CN1CCC2(COCCN(Cc3cccc(C#N)c3)C2)C1.O=C(O)C(F)(F)F.O=C(O)C(F)(F)F (stereo unspecified), CS(=O)(=O)N1CCc2ccc(=O)n(CCN3CCCC3)c2CC1.O=C(O)C(F)(F)F is higher in “Percent Effect” value: -6.492% for the first, 96.15% for the second.

First: Cc1cc(N2CCC(N(C)Cc3cccnc3)C2=O)n(C)n1 (stereo unspecified)
Second: Cc1ccccc1CN(C)Cc1nc2c(cnn2C)c(=O)[nH]1
The “Percent Effect” value of the first is lower: 5.804% for the first, 16.78% for the second.

First: CCC(C(=O)NCc1ccncc1)N(c1cccc(C)c1)S(C)(=O)=O (stereo unspecified)
Second: CC(C)c1nccn1CCCNC(=O)c1ccc(-c2ccncc2)nc1
The “Percent Effect” value of the first is lower: -0.3468% for the first, 3.275% for the second.

Compared with CS(=O)(=O)N1CCc2ccc(=O)n(CC3CC3)c2CC1, CCS(=O)(=O)N1CCc2ccc(=O)n(CC3CC3)c2CC1 is lower in “Percent Effect” value: -5% for the first, -6.425% for the second.

First: c1cnc(N2CCC(OCCN3CCCCC3)C2)nc1 (stereo unspecified)
Second: O=c1ccc2c(n1CCN1CCCC1)CCN(c1ncccn1)CC2
The “Percent Effect” value of the first is lower: 7.193% for the first, 103.5% for the second.

Going from O=c1ccc2c(n1CC1CC1)CCN(c1ncccn1)CC2 to c1cnc(N2C[C@H]3CCN(c4cccnc4)C[C@H]3C2)nc1, the “Percent Effect” value falls from 91.07% to -4.407%.

First: O=C1OCCN1CCSc1nnnn1C1CCOCC1
Second: O=C(O)C(F)(F)F.O=C([C@H]1COC[C@H]2CN(C3CCOCC3)C[C@H]21)N1CCCO1
The “Percent Effect” value of the first is higher: 4.471% for the first, 2.638% for the second.

Compared with CCc1c(O)nc(SC(C)CC)n(-c2ccccc2)c1=O (stereo unspecified), Cc1nc2cc(=O)[nH]n2c(C)c1CNC(=O)C(C)(C)c1ccccc1 is lower in “Percent Effect” value: -9.121% for the first, -10.11% for the second.

First: Cc1ccc(CNC(=O)NC2CCC(O)CC2)c(N2CCCC2)c1 (stereo unspecified)
Second: Cc1ccc(CNC(=O)CN2CCN(CC(O)C3CC3)CC2)cc1.Cl.Cl (stereo unspecified)
The “Percent Effect” value of the first is higher: -1.85% for the first, -4.273% for the second.

Going from COc1ccc(C)cc1CN(C)Cc1nc2c(cnn2C)c(=O)[nH]1 to Cc1ccc(CN(C)Cc2nc3c(cnn3C)c(=O)[nH]2)c(C)c1, the “Percent Effect” value rises from -1.165% to 10.63%.

Compared with CN(Cc1nc2c(cnn2C)c(=O)[nH]1)Cc1ccc(F)cc1F, CCN(Cc1nc2c(cnn2C)c(=O)[nH]1)c1cccc(F)c1 is higher in “Percent Effect” value: -0.6664% for the first, 1.042% for the second.

Compared with CN(CCOc1cccc(F)c1)Cc1nc2c(cnn2C)c(=O)[nH]1, Cc1ccc(OCCN(C)Cc2nc3c(cnn3C)c(=O)[nH]2)cc1 is lower in “Percent Effect” value: 123% for the first, 122.7% for the second.

Going from CN(CCCOc1ccc(F)cc1)Cc1nc2c(cnn2C)c(=O)[nH]1 to CN(CCCOc1ccccc1)Cc1nc2c(cnn2C)c(=O)[nH]1, the “Percent Effect” value rises from -3.245% to 105%.

Going from Cc1ccsc1CN(C)Cc1nc2c(cnn2C)c(=O)[nH]1 to CSCC[C@@H](CO)Nc1nc(-c2ccccn2)nc2c1c(C)nn2C, the “Percent Effect” value falls from 5.162% to -12.31%.

Compared with FC(F)(F)COCCN1CCc2cncnc2C1, O=C(CCN1CCOC(C(F)(F)F)C1)NCc1ccccc1Cl (stereo unspecified) is higher in “Percent Effect” value: -42.17% for the first, 4.795% for the second.

First: CNC(=O)Cc1ccc(NC(=O)NCC(C)c2ncc(C)s2)cc1 (stereo unspecified)
Second: Cc1ccc(CNC(=O)CN2CCN(CC(O)c3ccco3)CC2)cc1.Cl.Cl (stereo unspecified)
The “Percent Effect” value of the first is higher: 5.803% for the first, 0.6703% for the second.

Compared with CC(=O)N1CCc2ncn(C)c2C1C(=O)N1CCCC1.O=C(O)C(F)(F)F (stereo unspecified), CC(C)NC(=O)[C@H]1C[C@@H]2[C@@H](C1)OCCN2Cc1cnn(C)c1.O=C(O)C(F)(F)F is lower in “Percent Effect” value: -4.032% for the first, -20.9% for the second.

First: CC(C)Nc1ccnc(-c2ccnc3c2ccn3C)n1
Second: COc1ccc(-c2ncc(-c3nccn3CCN(C)C)cn2)cc1
The “Percent Effect” value of the first is lower: -57.68% for the first, -4.545% for the second.

First: CC(C)(NC(=O)c1scnc1Cl)c1ccccc1
Second: COC(=O)[C@@H]1Cc2ncn(C)c2CN1S(=O)(=O)Cc1ccccc1
The “Percent Effect” value of the first is lower: -10.08% for the first, -8.847% for the second.

Going from COc1cc2c(cc1C(=O)N1CC(c3ccncc3)C1)CCC2 to O=C(N1CCC(Oc2ccncc2)C1)C1(c2ccccc2F)CC1 (stereo unspecified), the “Percent Effect” value falls from -5.879% to -11.14%.

Going from O=C(NCCn1ccnc1)c1cccc(Br)c1 to O=C(NCCn1ccnc1)c1cccc(F)c1, the “Percent Effect” value falls from 8.46% to 6.195%.

Going from O=C(NCCn1ccnc1)c1cc(F)cc(Br)c1 to O=C(NCCn1ccnc1)c1cncc(Br)c1, the “Percent Effect” value rises from 6.627% to 15.29%.

Compared with Cc1nc(C(F)(F)F)nc(N2CCC(O)(C(=O)O)CC2)c1C, Cc1nc(-c2nc(C(=O)N3CCOCC3)c3ccccn23)cn1C(C)C is higher in “Percent Effect” value: -14.39% for the first, -8.689% for the second.

Compared with O=C(CN1CCCc2c(F)cc(Br)cc21)N1CCN(C(=O)C2CC2)CC1, O=C(NCCN1CCCCC1=O)C1CCC(=O)N(C2CCCC2)C1 (stereo unspecified) is lower in “Percent Effect” value: 3.977% for the first, -13.2% for the second.

First: N#Cc1ccnc(N2CCN(C3CCOC3=O)CC2)c1 (stereo unspecified)
Second: Cl.Cl.O=C(CN1CCN(CC(O)C2CC2)CC1)NCc1ccccc1Cl (stereo unspecified)
The “Percent Effect” value of the first is lower: -3.021% for the first, 116.4% for the second.

First: O=C(CN1CCS(=O)(=O)CC1)NCc1ccccc1F
Second: Cl.Cl.O=C(CN1CCN(CC(O)C2CC2)CC1)NCc1ccccc1 (stereo unspecified)
The “Percent Effect” value of the first is lower: -2.021% for the first, 118.5% for the second.

Compared with O=C(O)c1nnn(Cc2cccc(C(F)(F)F)c2)c1-c1cccnc1, FC(F)(F)c1cccc(N2CCC(NCc3cccnc3)CC2)c1 is lower in “Percent Effect” value: 14.53% for the first, 10.28% for the second.

Compared with CS(=O)(=O)NC1CCCN(Cc2ccccn2)C1 (stereo unspecified), O=C(Nc1ccc(Cl)cn1)C1CCCN(Cc2ccccn2)C1 (stereo unspecified) is higher in “Percent Effect” value: -8.857% for the first, 22.45% for the second.

Going from CNC(=O)[C@@H]1[C@H]2CN(Cc3ccccn3)CCN2C[C@H]1c1ccccc1 to CNC(=O)[C@@H]1[C@@H](c2ccccc2)CN2CCN(Cc3ccccn3)C[C@H]12, the “Percent Effect” value falls from 121% to 89.14%.

Going from CNC(=O)[C@@H]1C[C@@H](N)CN1C1CCN(Cc2ccccn2)CC1 to CSc1ccccc1C(C(=O)O)N1CCN(Cc2ccccn2)CC1 (stereo unspecified), the “Percent Effect” value rises from -2.984% to 5.13%.

Going from CC(C)c1cc(C(=O)N(C)C(C)c2nccs2)no1 (stereo unspecified) to Cc1nc(-c2nc(C(=O)N(C)C)c3ccccn23)cn1C(C)C, the “Percent Effect” value rises from -2.417% to 84.92%.

Compared with O=C(CCc1ccc(O)cc1)N1CCC(Cc2ccc(CO)cc2)C1 (stereo unspecified), Cc1cccn2cc(CC(=O)N3CCCC(n4cncn4)C3)nc12 (stereo unspecified) is higher in “Percent Effect” value: -11.56% for the first, 3.172% for the second.

First: CSc1ccccc1C(=O)NCCC(O)c1ccco1 (stereo unspecified)
Second: CC(C)n1ccc(-c2cc(C(=O)NC3CC3)c3ccccn23)n1
The “Percent Effect” value of the first is lower: -13% for the first, -8.678% for the second.

First: Cc1ccccc1C1(C(=O)N2CCCC(n3cncn3)C2)CC1 (stereo unspecified)
Second: O=C(N1CCCC(n2cncn2)C1)C1(c2ccccc2F)CCCC1 (stereo unspecified)
The “Percent Effect” value of the first is higher: 122.4% for the first, 104.1% for the second.

Compared with Cc1nn(C)c2nc(-c3ccccn3)nc(NCCCOC(C)C)c12, Cc1nc(-c2nc(C(=O)NC3CC3)c3ccccn23)cn1C(C)C is higher in “Percent Effect” value: -17.61% for the first, 96.1% for the second.

First: CNC(=O)CC1COCCN1C(=O)C1(c2ccc(Cl)cc2)CCC1 (stereo unspecified)
Second: CSCCC1c2nc[nH]c2CCN1Cc1cc(Cl)ccc1O (stereo unspecified)
The “Percent Effect” value of the first is lower: -7.784% for the first, -0.8881% for the second.

Compared with c1cc(N2CCC(c3nnc(Cn4ccnc4)n3C3CC3)CC2)ccn1, c1cc(C2CCN(c3cncnc3)CC2)ccn1 is higher in “Percent Effect” value: -8.252% for the first, 107.5% for the second.

Compared with c1ccc(N2CCC(c3ccncc3)CC2)cc1, c1cncc(N2CCC(c3ccncc3)CC2)c1 is lower in “Percent Effect” value: 167% for the first, 81.68% for the second.

First: c1ccc(C2CCCN(c3cncc(-n4cccn4)n3)CC2)cc1 (stereo unspecified)
Second: Cc1cnc(N2CCC(c3ccncc3)CC2)nc1-c1ccnn1C
The “Percent Effect” value of the first is higher: 13.07% for the first, -32.29% for the second.

Going from CC(C)n1cnc(-c2nc(C(=O)N3CCN(C)CC3)c3ccccn23)c1 to CC(C)n1cnc(-c2nc(C(=O)NC3CC3)c3ccccn23)c1, the “Percent Effect” value rises from 2.747% to 100.7%.

Going from Cc1nc(C(=O)N(C)CC(F)(F)C(F)(F)F)c2ccccn12 to Cn1cnc(-c2nc(C(=O)NCCN3CCCC3)c3ccccn23)c1, the “Percent Effect” value falls from 6.68% to -11.17%.
